Screening data as filed in PubChem BioAssay.
This is a sample that favours compounds with a hit; in the whole collection about 12% have one here.
JMJD2A Tudor inh: qHTS Assay for Inhibitors of JMJD2A-Tudor Domain | Lysine-specific demethylase 4A (Homo sapiens), O75164 | AlphaScreen JMJD2A-Tudor / H3K4me3 peptide binding | Potency, µM (highest dose often 114 µM), inactives show at the top dose activity change, negative = inhibition, hits mostly inhibitors | 4.4% of 390,000 active | AID 504339, 2011; also: % is scaled to controls: 0 for no effect and ±100 for the full control effect; nearly all actives have a fitted effect of over 50% in size
G9a inh: qHTS Assay for Inhibitors of Histone Lysine Methyltransferase G9a | G9a H3K9 monomethylation, AlphaScreen, 2 h | Potency, µM (series often up to 102 µM), for inactives: top-dose activity, negative = inhibition, usual class: inhibitors | AID 504332, 2011 | Histone-lysine N-methyltransferase EHMT2 (Homo sapiens), Q96KQ7 | 8.8% of 350,000 active; also: % is scaled to controls: 0 for no effect and ±100 for the full control effect; nearly all actives have a fitted effect of over 75% in size
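Methyltransferase reactions run at room temperature for 2 h (20 nM enzyme, 500 nM biotin-H3K9 peptide, 20 uM SAM) after a 15 min compound preincubation; product detected by AlphaScreen beads and anti-H3K9me1 antibody.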
Sfp PPTase inh: qHTS Assay for Inhibitors of Bacillus subtilis Sfp phosphopantetheinyl transferase (PPTase); AID 1490, 2009; Biochemical Sfp PPTase activity, qHTS; Potency, µM, without a hit: largest response in the series, negative = inhibition, actives largely listed as inhibitors; 4'-phosphopantetheinyl transferase ffp (Bacillus subtilis), Q9F4F7; 3.5% of 310,000 active;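 also: the enzyme is Sfp with the accession as filed and its product quenches rhodamine fluorescence; 0% = enzyme reaction without inhibitor and -100% = no enzyme wells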
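Reaction rates are the 30-min fluorescence difference (ex 525, em 598 nm) in wells containing 15 nM Sfp, 5 uM rhodamine-CoA and 12.5 uM BHQ-2-YbbR at pH 7.6 with 10 mM MgCl2.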
HP1b chromo inh: HTS for Inhibitors of HP1-beta Chromodomain Interactions with Methylated Histone Tails; AlphaScreen HP1-beta / biotin-H3K9me3 peptide binding; Chromobox protein homolog 1 (Homo sapiens), P83916; AID 540317, 2011; Potency, µM (highest dose often 114 µM), for the others: top-dose activity change, negative = inhibition, hits mostly inhibitors; 0.56% of 390,000 active; also: nearly all actives have a fitted effect of over 70% in size
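Compound inhibition of the preformed complex between 50 nM HP1-beta and 50 nM biotinylated H3K9me3 peptide was read by AlphaScreen. Buffer was PBS pH 7.4 with 0.01% Tween-20. Incubations ran 30 min at room temperature, with 10 ug/mL donor/acceptor beads.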
BAZ2B block: qHTS Assay for Inhibitors of BAZ2B. AlphaScreen BAZ2B-H3K14Ac peptide displacement. 4.4% of 360,000 active. Bromodomain adjacent to zinc finger domain protein 2B (Homo sapiens), Q9UIF8. Potency, µM (top dose mostly 114 µM), without a hit: top-dose activity change, negative = inhibition, usual class: inhibitors; also: % is scaled to controls: 0 for no effect and ±100 for the full control effect; nearly all actives have a fitted effect of over 60% in size
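AlphaScreen displacement: compounds (up to 110uM) incubated 30 min at room temperature with a preformed 50 nM BAZ2B/50 nM biotinylated H3K14Ac peptide complex in PBS pH 7.4 with Tween-20. Donor and acceptor beads at 10 ug/mL final added, 20 min light-protected before reading.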
PLK1 PBD block: qHTS for Inhibitors of PLK1-PDB (polo-like kinase 1 - polo-box domain): Primary Screen | 2.8% of 360,000 active | Plk1 PBD binding of FITC phosphopeptide, fluorescence polarization | AID 720504, 2013 | Potency, µM, for inactives: max response, negative = inhibition, actives largely listed as inhibitors; also: series mostly up to about 57 µM; % is scaled to controls: 0 for no effect and ±100 for the full control effect; nearly all actives have a fitted effect of over 65% in size
Target sequence (P53350 whole entry, looked up, the tested form may be a part): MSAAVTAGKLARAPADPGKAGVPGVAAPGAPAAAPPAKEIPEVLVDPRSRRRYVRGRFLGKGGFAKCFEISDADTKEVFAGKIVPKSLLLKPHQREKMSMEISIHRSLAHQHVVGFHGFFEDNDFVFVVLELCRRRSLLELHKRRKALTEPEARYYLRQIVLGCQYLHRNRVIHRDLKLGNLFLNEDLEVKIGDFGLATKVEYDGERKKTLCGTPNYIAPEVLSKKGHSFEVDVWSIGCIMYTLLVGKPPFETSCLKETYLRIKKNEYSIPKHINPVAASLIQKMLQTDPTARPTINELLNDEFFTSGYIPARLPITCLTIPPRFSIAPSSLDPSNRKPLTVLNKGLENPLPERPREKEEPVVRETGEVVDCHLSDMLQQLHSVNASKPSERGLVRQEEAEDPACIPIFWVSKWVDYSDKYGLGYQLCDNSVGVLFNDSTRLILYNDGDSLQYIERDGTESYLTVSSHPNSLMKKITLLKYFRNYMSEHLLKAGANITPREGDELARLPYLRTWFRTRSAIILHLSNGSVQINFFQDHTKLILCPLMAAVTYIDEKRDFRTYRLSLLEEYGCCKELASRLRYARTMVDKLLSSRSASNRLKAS
Numbers without * were called inactive; ? = inconclusive; . = no result shown; ! = not confirmed by another sample; [ ] = remark or other dose. Calls follow the shape of the dose curve; as a rule, active = well fitted curve in the direction sought with a large enough effect; inconclusive = small, poorly fitted or top-dose-only effect, or another doubt; inactive = no such curve, though single readings can be large; an effect the other way counts as inactive or inconclusive. Potency is read from the fitted curve at half-maximal effect.

SMILES | JMJD2A Tudor inh | G9a inh | Sfp PPTase inh | HP1b chromo inh | BAZ2B block | PLK1 PBD block
CCOC(=O)c1c(-c2ccccc2)oc2ccc(NS(=O)(=O)c3ccc(C)cc3C)cc12 | -4.2% | -29.1%[59 µM] | . | 36.7% | -2.6% | .
O=C(CCSc1ccc(Cl)cc1)NCc1ccccn1 | 0.8% | 1.2% | 20.9% | 37.1% | -16.2% | -18.7%
CCC(=O)NC(NC(=S)Nc1ccc(S(N)(=O)=O)cc1)C(Cl)(Cl)Cl (stereo not given) | -8.6% | 8.91µM* | -8.5% | 4.8% | -6.6% | -9.0%
OC(COc1ccc2c(c1)OCO2)CN1CCCCC1 (stereo not given) | 8.6% | -2.2% | 4.6% | 25.0% | -9.1% | 3.6%
CCNc1nc(NCC)nc(N/N=C/c2ccc(O)c(O)c2)n1 | -18.5% | 39.8µM* | 50.1µM* | 36.7% | ? | -2.4%
CCOc1ccc(NC(=O)CN(C)C(=O)CC2OC(=O)c3ccccc32)cc1OCC (stereo not given) | -4.8% | 0.4% | . | 23.5% | -6.2% | -3.7%
CCN1C(C)=C(C)S/C1=C1\SC(=S)N(N)C1=O | -0.7%[57.1 µM] | . | 20µM* | 18.4% | -19.3% | -10.4%
CCN(CC(=O)Nc1ccccc1C(F)(F)F)C(=O)Cc1ccc2c(c1)CCC2 | 3.7% | -3.2%[12.7 µM] | . | 44.0% | -2.3% | -0.3%
C=CCc1cc(C)ccc1OCCOCCN1CCN(C)CC1 | 7.94µM* | 14.1µM* | 79.4µM* | ? | 50.1µM* | -5.8%
Cc1ccnc(-n2c(C)cc(/C=N/NC(=O)COc3cccc4cccnc34)c2C)c1 | -25.3% | ? | 19.0% | -1.5% | ? | -2.7%
O=C(Nc1nnc(S(=O)(=O)N2CCCCCC2)s1)c1ccccc1 | 28.2µM*! | 15.8µM*! | 9.7% | 49.5% | 8.91µM*! | -6.7%
COC(=O)C[C@@H]1C[C@@H]2c3cc(NS(=O)(=O)c4ccc(F)cc4)ccc3O[C@@H]2[C@H](CO)O1 | . | . | . | . | . | 4.9%
CSc1cccc(N2CC(C(=O)Nc3ccccc3N3CCCC3)CC2=O)c1 (stereo not given) | ? | ? | . | -7.5% | ? | -1.6%
CCc1ccc(-n2nc3ccc(NC(=O)COc4ccc(OC)cc4)cc3n2)cc1 | -9.7% | -6.4%[59 µM] | . | 13.4% | -0.8% | .
Cc1cc(S(=O)(=O)NC2CCCCC2)ccc1-n1cnnn1 | 7.6% | . | 2.2% | 18.1% | -12.5% | 1.6%
Brc1ccc(CN2CCN(Cc3c[nH]c4ccccc34)CC2)cc1 | 2.24µM* | 50.1µM* | 56.2µM* | 22.4µM* | 39.8µM* | 4.5%
COc1ccc(-c2csc(/C(C#N)=C\c3ccc(O)c([N+](=O)[O-])c3)n2)cc1OC | 12.6µM* | . | -9.5% | ? | 11.2µM* | 26.7µM*
COc1ccc(C(=O)NNC(=O)C(=O)NC(C)c2ccccc2)cc1OC (stereo not given) | -3.2% | 6.31µM* | 10.0% | 40.4% | -12.6% | 0.3%
Cc1ccc2cc(C3C(C#N)=C(N)Oc4c3ccc3cccnc43)c(=O)[nH]c2c1 (stereo not given) | ? | -19.5%[0.0925 µM] | 10µM* | 28.8% | ? | ?
C/C(=N/NS(=O)(=O)c1cccc([N+](=O)[O-])c1)c1c[nH]c2ccccc12 | -24.5% | 25.1µM* | -25.6% | 5.4% | 50.1µM* | -20.7%
CCOC(=O)c1cc2c(=O)n3ccccc3nc2n(C(C)C)c1=NC(=O)C(C)(C)Oc1ccc(Cl)cc1 | 6.8% | 2.3%[59 µM] | . | 48.0% | 4.0% | .
COc1ccc(C(C(=O)NC(C)(C)C)N(C(=O)CCC(=O)Nc2cc(C)on2)c2cccc(C)c2C)cc1 (stereo not given) | -9.4% | -10.5% | 17.1% | 18.5% | 9.2% | -9.3%
Cc1ccn(CCC(=O)Nc2ccc(-c3ccno3)cc2)n1 | -15.5% | -12.3% | 13.5% | 6.3%[57 µM] | -2.9% | -5.4%
C=CCOc1ccc(C2/C(=C(\O)c3ccc4c(c3)CC(C)O4)C(=O)C(=O)N2CCN2CCOCC2)cc1OCC (stereo not given) | 35.5µM* | 20µM* | -9.5% | -12.8% | 79.4µM* | ?
Cc1cccc(C(=O)Nc2ccc(C(=O)OCc3cc(=O)n4c(C)csc4n3)cc2)c1 | ? | 4.9%[59 µM] | . | 61.8% | 79.4µM* | .
SMILES | JMJD2A Tudor inh | G9a inh | Sfp PPTase inh | HP1b chromo inh | BAZ2B block | PLK1 PBD block
Cc1ccc(S(=O)(=O)NCC2CCC(C(=O)NC3CCCCC3)CC2)cc1 (stereo not given) | -11.3% | 8.1% | 7.0% | 37.3% | -11.5% | -1.4%
CC(NC(=O)C1CCN(C(=O)c2ccc(-n3ccc4ccccc43)s2)CC1)c1ccccc1 (stereo not given) | -3.2% | 3.0%[59 µM] | . | 23.2% | -2.8% | .
C#CCOCCOCCOCCNc1nc(N2CCN(C(=O)[C@H](CCCCN)n3cc([C@@H](N)C(C)CC)nn3)CC2)nc(N2CCN(C(=O)[C@H](Cc3cc4ccccc4[nH]3)n3cc([C@@H](N)CC(C)C)nn3)CC2)n1 (stereo not given in full) | 35.5µM* | ? | -12.8% | -11.0% | 31.6µM* | -19.4%
NC(=O)c1ccccc1NC(=O)CSc1cn[nH]n1 | 3.5% | -5.4%[59 µM] | 9.6% | 31.2% | 9.0% | -0.4%
COc1ccc(C(=O)NC(C)c2nnc(SCc3ccc(Cl)c(Cl)c3)n2C)cc1 (stereo not given) | -16.9% | 31.6µM* | -9.4% | 0.4% | ? | -7.3%
CC(OC(=O)[C@@H]1CCCN1C(=O)c1cccs1)C(=O)Nc1cccc([N+](=O)[O-])c1 (stereo not given in full) | -20.8% | . | . | -1.2% | . | 4.5%
CS(=O)(=O)c1ccc(C(=O)OCC(=O)N2CC(=O)Nc3ccccc32)cc1[N+](=O)[O-] | -21.3% | . | . | 30.8% | . | .
O=c1cc(CO)oc(C(Nc2ccccn2)c2ccc(F)cc2)c1O (stereo not given) | 39.8µM* | -119.8%[12.7 µM] | 10µM* | ? | -27.2% | 15µM*
CCOc1ccccc1CNS(=O)(=O)c1ccc2c(c1)oc(=O)n2C | ? | ? | 3.8% | 18.6% | 8.6% | 26.7µM*
O=C(CNC(=O)c1ccc(F)cc1)N/N=C/c1cc(Br)ccc1OC(=O)/C=C/c1ccco1 | -6.6%[11.4 µM] | 22.9%[59 µM] | 25.1µM* | 34.7% | -7.2% | -8.4%
O=C(C[C@H]1CC[C@@H]2[C@H](COC[C@H](O)CN2C(=O)c2cnccn2)O1)NCc1ccc(Cl)cc1 | . | . | . | . | . | -13.8%
CCN1C[C@@H]2[C@@H]3C(=O)N(C)C(=O)[C@@H]3[C@](Cc3ccccc3)(C(=O)OC)N2C1=NCc1ccccc1 | -21.2% | . | . | 19.6% | . | -3.5%
O=C(NNC(=O)c1ccncc1)Nc1ccc(N=Nc2ccccc2)cc1 | ? | . | . | ? | . | -2.2%
CCN(CC)S(=O)(=O)c1ccc2oc(C(=O)NCCN3CCOCC3)c(C)c2c1 | -30.7%[57.1 µM] | -6.3%[59 µM] | -5.3% | 4.2% | 9.6% | 26.7µM*
CN1CCN(S(=O)(=O)c2cccc(C(=O)Oc3cccc(C#N)c3)c2)CC1 | -17.2% | ? | . | 23.3% | 8.5% | -20.4%
